Data on 12 compounds can be found in PubChem BioAssay (NCI).

Among the test systems are RPMI-8226 leukemia; OVCAR-8 ovarian; OVCAR-5 ovarian; OVCAR-4 ovarian; SK-OV-3 ovarian; IGROV1 ovarian; OVCAR-3 ovarian; HS 578T breast; NCI/ADR-RES ovarian; T-47D breast; BT-549 breast; MDA-MB-435 melanoma; SW-620 colon; MCF7 breast; HCT-116 colon; KM12 colon; HCC-2998 colon.
Common to all, as to assay: NCI-60 one-dose screen, 48 h (100 = growth as untreated, 0 = no growth, -100 = all killed)
Holding throughout (settings): 10 µM

The panel holds about 83,000 compounds, 20% with a hit somewhere; the sample as a whole holds those more often.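 How to read the values: 0–100, growth inhibition (40 = 60% inhibited); 0, no net growth; -100 to 0, cell death (-40 = 40% of starting cells died; -100 = all dead).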 The source made the active and inactive calls. The calls were made as follows: active = growth percent below 10; inactive = the rest.

For `COc1ccc(-c2csc(-c3cc(Cl)cc(Cl)c3Cl)n2)cc1`, the growth with RPMI-8226 leukemia was 93.5% (inactive); in the experiment with OVCAR-8 ovarian it was 29.7% (inactive); in the experiment with OVCAR-5 ovarian, 109% (inactive); in the experiment with OVCAR-4 ovarian it was 85.2% (inactive); in the experiment with SK-OV-3 ovarian, 90.5% (inactive); in the experiment on IGROV1 ovarian, 58.3% (inactive). Also, the growth is 105% (inactive) with OVCAR-3 ovarian; 80.4% (inactive) with HS 578T breast; 97.1% (inactive) in the experiment on NCI/ADR-RES ovarian; 50.6% (inactive) in the experiment on T-47D breast; 102% (inactive) in the experiment with BT-549 breast; 80.7% (inactive) in the experiment on MDA-MB-435 melanoma. Further, the growth was 46.4% (inactive) in the experiment with SW-620 colon, 56.2% (inactive) with MCF7 breast, 108% (inactive) with HCT-116 colon and 86.9% (inactive) in the experiment with KM12 colon.
In the case of `Cc1noc(C)c1-c1ccc2nc(NC(=O)[C@H]3CCN(C#N)C3)cn2c1`, the growth in the experiment on RPMI-8226 leukemia was 97.2% (inactive); in the experiment on OVCAR-8 ovarian, 91.6% (inactive); with OVCAR-5 ovarian, 92.7% (inactive); with OVCAR-4 ovarian it was 63.9% (inactive); with SK-OV-3 ovarian it was 103% (inactive); in the experiment with IGROV1 ovarian it was 82.2% (inactive). For the same compound, the growth is 71.7% (inactive) in the experiment with OVCAR-3 ovarian; 84.4% (inactive) with HS 578T breast; 95.8% (inactive) in the experiment with NCI/ADR-RES ovarian; 54.8% (inactive) in the experiment on T-47D breast; 76.3% (inactive) in the experiment with BT-549 breast; 81.7% (inactive) in the experiment with MDA-MB-435 melanoma. Besides, the growth is 83.6% (inactive) in the experiment with SW-620 colon; 71.1% (inactive) in the experiment with MCF7 breast; 82.1% (inactive) in the experiment with HCT-116 colon; 90.4% (inactive) with HCC-2998 colon; 91.3% (inactive) with KM12 colon.
On to `COc1cc(NS(C)(=O)=O)ccc1Nc1c2ccc(Cl)cc2nc2c(OC)cccc12`, for which the growth in the experiment on RPMI-8226 leukemia was -19.6% (active); with OVCAR-8 ovarian it was 11.7% (inactive); in the experiment with OVCAR-5 ovarian, -11.9% (active); in the experiment with OVCAR-4 ovarian, 62.4% (inactive); with SK-OV-3 ovarian, -5.68% (active); in the experiment with IGROV1 ovarian, 19.3% (inactive). For the same compound, the growth in the experiment on OVCAR-3 ovarian was 22.4% (inactive); with HS 578T breast, 20.2% (inactive); in the experiment with NCI/ADR-RES ovarian, 25.8% (inactive); in the experiment on T-47D breast, 27.7% (inactive); with BT-549 breast, 18.3% (inactive); in the experiment on MDA-MB-435 melanoma it was 51% (inactive). The growth in the experiment on SW-620 colon is -32% (active); in the experiment on HCT-116 colon, -63.7% (active); with HCC-2998 colon it was -26.6% (active); in the experiment with KM12 colon, -49.4% (active).
Turning to `Nc1c(C(=O)Nc2ccccc2F)sc2nc3c(cc12)C(=O)CCC3`, the growth with RPMI-8226 leukemia is 52% (inactive); with OVCAR-8 ovarian, 58.6% (inactive); with OVCAR-5 ovarian, 71.1% (inactive); in the experiment with SK-OV-3 ovarian it was 13.6% (inactive); in the experiment with OVCAR-3 ovarian it was 16.8% (inactive); in the experiment on HS 578T breast, 37.2% (inactive). The growth in the experiment on NCI/ADR-RES ovarian was -4.39% (active); in the experiment on T-47D breast, 40.2% (inactive); in the experiment on BT-549 breast, 59.8% (inactive); in the experiment with MDA-MB-435 melanoma, -25.9% (active); with SW-620 colon it was 30% (inactive); in the experiment with MCF7 breast it was 22.9% (inactive). Further, the figures for the growth in the experiment with HCT-116 colon, in the experiment on HCC-2998 colon and with KM12 colon were 32% (inactive), 43.8% (inactive) and 24.6% (inactive), respectively.
`Cc1cn(C(=O)/C(Cl)=C(/Cl)C(=O)O)c2ccccc12`: the growth is 82.4% (inactive) in the experiment on RPMI-8226 leukemia; 110% (inactive) in the experiment with OVCAR-8 ovarian; 103% (inactive) with OVCAR-5 ovarian; 101% (inactive) in the experiment with OVCAR-4 ovarian; 95.8% (inactive) with SK-OV-3 ovarian; 66.1% (inactive) with IGROV1 ovarian. Further, the growth in the experiment with OVCAR-3 ovarian was 104% (inactive); in the experiment with HS 578T breast it was 97.8% (inactive); with NCI/ADR-RES ovarian, 104% (inactive); with T-47D breast, 101% (inactive); in the experiment with BT-549 breast it was 111% (inactive); in the experiment with MDA-MB-435 melanoma, 109% (inactive). Besides, the growth was 104% (inactive) in the experiment on SW-620 colon; 108% (inactive) with MCF7 breast; 105% (inactive) in the experiment with HCT-116 colon; 108% (inactive) with HCC-2998 colon; 108% (inactive) in the experiment on KM12 colon.
With `COc1ccc(Cn2cc3c(c2-c2cc(OC)c(OC)c(OC)c2)CCc2cnoc2-3)cc1[N+](=O)[O-]`, the growth is 27.9% (inactive) with RPMI-8226 leukemia; 48.7% (inactive) with OVCAR-8 ovarian; 58.6% (inactive) with OVCAR-5 ovarian; 47% (inactive) in the experiment on OVCAR-4 ovarian; -12.7% (active) with SK-OV-3 ovarian; 9.29% (active) with IGROV1 ovarian. Further, the growth is -23.6% (active) with OVCAR-3 ovarian; 3.07% (active) with HS 578T breast; 5.02% (active) with NCI/ADR-RES ovarian; 40% (inactive) in the experiment with T-47D breast; 51.9% (inactive) in the experiment with BT-549 breast; -53.9% (active) in the experiment with MDA-MB-435 melanoma. The growth with SW-620 colon was 26.6% (inactive); in the experiment on MCF7 breast, 26.6% (inactive); in the experiment with HCT-116 colon, 19.4% (inactive); in the experiment on HCC-2998 colon, 18% (inactive); with KM12 colon, 24.7% (inactive).
As for `O=C(Nc1ccc(CN2CCOCC2)cc1)c1ccc(-c2cc(Cl)ccc2Cl)o1`, the growth with RPMI-8226 leukemia is -5.45% (active); in the experiment on OVCAR-8 ovarian it was 36% (inactive); in the experiment with OVCAR-5 ovarian it was 72.1% (inactive); with OVCAR-4 ovarian, 50.6% (inactive); with SK-OV-3 ovarian, 81.5% (inactive); in the experiment on IGROV1 ovarian, 34% (inactive). Also, the growth with OVCAR-3 ovarian is 70.9% (inactive); in the experiment on HS 578T breast, 72.2% (inactive); in the experiment on NCI/ADR-RES ovarian, 46.9% (inactive); in the experiment with T-47D breast, 34.7% (inactive); with BT-549 breast, 102% (inactive); in the experiment on MDA-MB-435 melanoma it was -10.5% (active). The growth was -2.26% (active) in the experiment on SW-620 colon; -34.1% (active) in the experiment with MCF7 breast; 22.3% (inactive) with HCT-116 colon; -83.5% (active) in the experiment with HCC-2998 colon; 8.82% (active) in the experiment with KM12 colon.
With `Cn1cnc([N+](=O)[O-])c1Sc1nnc(-c2ccccc2)c(-c2ccccc2)n1`, the growth with RPMI-8226 leukemia is 43.8% (inactive); in the experiment with OVCAR-8 ovarian, 102% (inactive); with OVCAR-4 ovarian it was 73.9% (inactive); with SK-OV-3 ovarian, 120% (inactive); in the experiment on IGROV1 ovarian it was 72% (inactive); with OVCAR-3 ovarian, 51.3% (inactive). Moreover, the growth is 106% (inactive) in the experiment with HS 578T breast; 82.3% (inactive) in the experiment on NCI/ADR-RES ovarian; 9.12% (active) with T-47D breast; 42.1% (inactive) in the experiment with MDA-MB-435 melanoma; 48% (inactive) in the experiment on SW-620 colon; 61.9% (inactive) in the experiment with MCF7 breast. Further, the growth in the experiment on HCT-116 colon was 32.8% (inactive); with HCC-2998 colon it was 96.8% (inactive); in the experiment on KM12 colon it was 92.5% (inactive).
For `COC(=O)CCCCCCCCC(C)c1ccc(C(C)=O)cc1` (configuration not stated), the growth with RPMI-8226 leukemia was 121% (inactive); with OVCAR-8 ovarian, 104% (inactive); in the experiment with OVCAR-5 ovarian, 98.4% (inactive); in the experiment with OVCAR-4 ovarian it was 120% (inactive); with SK-OV-3 ovarian, 102% (inactive); in the experiment on IGROV1 ovarian, 110% (inactive). Besides, the growth with OVCAR-3 ovarian was 108% (inactive); with HS 578T breast it was 93.9% (inactive); in the experiment on NCI/ADR-RES ovarian, 103% (inactive); in the experiment with T-47D breast, 94.4% (inactive); in the experiment on BT-549 breast, 130% (inactive); in the experiment with MDA-MB-435 melanoma, 97.1% (inactive). The growth in the experiment with SW-620 colon was 103% (inactive); with HCT-116 colon, 110% (inactive); in the experiment on HCC-2998 colon it was 99.6% (inactive); in the experiment on KM12 colon, 103% (inactive).
`Cc1cc(C)c(C(=O)OC(C)CNC2CCCCC2)c(C)c1` (configuration not stated): the growth in the experiment on RPMI-8226 leukemia is 92.9% (inactive); in the experiment on OVCAR-8 ovarian, 101% (inactive); with OVCAR-5 ovarian, 59.2% (inactive); in the experiment with OVCAR-4 ovarian, 101% (inactive); in the experiment on SK-OV-3 ovarian, 96.7% (inactive); with IGROV1 ovarian it was 101% (inactive). Also, the growth is 98.5% (inactive) with OVCAR-3 ovarian; 100% (inactive) in the experiment with HS 578T breast; 92.3% (inactive) with NCI/ADR-RES ovarian; 100% (inactive) in the experiment on T-47D breast; 92.4% (inactive) in the experiment on BT-549 breast; 90.8% (inactive) in the experiment on MDA-MB-435 melanoma. Also, the growth with SW-620 colon is 100% (inactive); with MCF7 breast, 97.8% (inactive); in the experiment with HCT-116 colon it was 86.3% (inactive); in the experiment with HCC-2998 colon, 103% (inactive); with KM12 colon, 98.2% (inactive).
`Fc1ccc(Nc2ccnc(N3CCN(c4ccnc5cc(Cl)ccc45)CC3)n2)cc1`: the growth with RPMI-8226 leukemia was 23.9% (inactive); with OVCAR-8 ovarian it was 36.6% (inactive); with OVCAR-5 ovarian it was 55.9% (inactive); with OVCAR-4 ovarian, 33.1% (inactive); with SK-OV-3 ovarian, 56% (inactive); in the experiment with IGROV1 ovarian, 43.7% (inactive). Moreover, the growth in the experiment with OVCAR-3 ovarian was 44.1% (inactive); with HS 578T breast, 61.4% (inactive); in the experiment on NCI/ADR-RES ovarian, 44.1% (inactive); with T-47D breast, -0.414% (active); with BT-549 breast, 75.1% (inactive); with MDA-MB-435 melanoma, 48.6% (inactive). Also, the growth is 63.2% (inactive) in the experiment on SW-620 colon; 19.2% (inactive) in the experiment on MCF7 breast; 15.4% (inactive) in the experiment with HCT-116 colon; 62.6% (inactive) in the experiment with HCC-2998 colon; 42.1% (inactive) with KM12 colon.
Consider `Cc1cc(Nc2cccc(F)c2)nc(NCc2ccccc2)n1`, for which the growth with RPMI-8226 leukemia is -3.16% (active); in the experiment on OVCAR-8 ovarian it was 19.2% (inactive); with OVCAR-5 ovarian, 60.9% (inactive); in the experiment on OVCAR-4 ovarian, 15.9% (inactive); with SK-OV-3 ovarian, 80.6% (inactive); with IGROV1 ovarian, 27.1% (inactive). In addition, the growth is 0.169% (active) with OVCAR-3 ovarian; 68.4% (inactive) in the experiment with HS 578T breast; 11% (inactive) with NCI/ADR-RES ovarian; 15.6% (inactive) in the experiment with T-47D breast; 82% (inactive) in the experiment with BT-549 breast; 23.2% (inactive) in the experiment on MDA-MB-435 melanoma. Further, the growth is 22.7% (inactive) in the experiment with SW-620 colon; 15.1% (inactive) in the experiment on MCF7 breast; 15.8% (inactive) in the experiment with HCT-116 colon; 26.9% (inactive) in the experiment on HCC-2998 colon; 14.1% (inactive) in the experiment on KM12 colon.
